Assay outcomes as filed in PubChem.
CDC25B CDK2 inh = primary biochemical HTRF screen for blockers of M-phase inducer phosphatase 2 binding to CDK2/cyclin A | P30305+P24941 | HTRF CDC25B-CDK2/CyclinA binding, anti-His/anti-Flag; active compounds read high | z-score (test concentration not listed) | hit rate 0.72% among 94,000 | AID 1259370, 2018; in the data active = z-score above about 3.2
TAR Tat displ = TAR RNA-Tat peptide displacers, HIV-1, primary screen, biochemical, FRET, FAM/TAMRA-labeled Tat; AID 1259389, 2018; hit rate 0.6% among 100,000; HIV-1 TAR RNA, Tat peptide displacement FRET; active compounds read high; z-score (test concentration not listed); active = z-score of 3 or more in at least 2 runs
The depositor's hits bear a star; . = no result shown. An excerpt weighted towards active compounds, which were near 0.86% of everything screened.

SMILES	CDC25B CDK2 inh	TAR Tat displ
CCOc1ccc(C2c3c(oc4cc(C)cc(C)c4c3=O)C(=O)N2Cc2ccco2)cc1 (configuration not stated)	-1.1	1.5
O=C1CCC(=O)N1CCCn1c2ccccc2c2nc3ccccc3nc21	14*	1
COc1ccc(C2CC(=O)N3CN(c4ccccc4OC)CSC3=C2C#N)cc1 (configuration not stated)	4.3*	-2.1
O=C1c2c(O)cccc2Cc2cccc(O)c21	.	25*
Nc1c(C(=O)NCc2ccco2)sc2nc(-c3ccncc3)ccc12	12*	-3.5
Cc1c(C(=O)O)sc2ncnc(NCC3CCCO3)c12 (configuration not stated)	.	2.1
Cc1cc(C)c2c(=O)[nH]c(SCC(=O)c3ccc(O)c(O)c3)nc2n1	-0.31	30*
CC(Oc1ccc(O)cc1)(P(=O)(O)O)P(=O)(O)O	.	26*
CSc1nc2sc3c(c2c(=O)n1-c1cccc(C)c1)CC(C)(C)OC3	-1	-1.1
CCN1CCN(CCCNC(=O)C2CCCN(c3nn4c(=O)c5c(nc4s3)CCCC5)C2)CC1 (configuration not stated)	.	1.9
Nc1cccnc1Nc1ccccc1	3.3	-4.8
COc1ccc2cc3c(nc2c1)N(S(=O)(=O)c1ccc(F)cc1)CC3	-1.4	-0.18
N#Cc1c[nH]n2c(NC3CCCCC3)c(-c3cccs3)nc12	-0.81	-0.37
Fc1ccccc1-n1ncc2c1ncn1nc(-c3ccccc3)nc21	-1.7	1.9
O=C(c1ccco1)N1CCN(S(=O)(=O)c2ccccc2)CC1	-0.89	0.56
CN(C(=O)CSc1nnc(-c2cc3ccccc3n2C)o1)c1ccc(F)cc1	-1.7	1.2
Cc1cc(N(C)C)nc(N2CCN(C(=O)Nc3ccc(Cl)cc3)CC2)n1	.	-0.07
O=C(O)C1Cc2c([nH]c3ccccc23)C(c2ccccc2)N1 (configuration not stated)	0.74	.
O=C(Cn1ncc2c([nH]c3ccccc32)c1=O)NCCc1ccsc1	.	1.2
Cc1cc(C)cc(N2C(=O)c3cc4occc4n3CC2(C)C(=O)NC2CCC(C)CC2)c1 (configuration not stated)	.	12*
CC(=O)NC(CC(C)C)C(=O)N1CCNc2ccccc2C1 (configuration not stated)	-1.3	0.26
O=C(CSc1nnc(-c2ccco2)c(-c2ccco2)n1)Nc1cnc2ccccc2c1	0.46	26*
N.N.N.N.N.N.N.N.N.N.N.N.N.N.O.O.[Cl-].[Cl-].[Cl-].[Cl-].[Cl-].[Cl-].[Ru+4].[Ru+5].[Ru+5]	4.2*	.
CCn1c(C)c(C(C)=O)c(N2CCN(Cc3ccccc3)CC2)nc1=S	-0.49	.
N#CC1=C2SCN(C3CCCCC3)CN2C(=O)CC1c1ccc(F)cc1 (configuration not stated)	0.26	1.4
SMILES	CDC25B CDK2 inh	TAR Tat displ
CCOC(=O)c1nc2ccccc2[nH]c1=O	18*	-0.31
CN(C)CCNC(=O)c1ccc2c(c1)nc1n2CCCC1	.	1.4
CC(C)N=C(NC#N)NC(C)C	-2.3	.
CCOC(=O)c1nn(-c2ccc(C)cc2)c(=O)c2c(N)scc12	18*	-5.5
COc1ccc(Nc2ncccc2N)cc1	13*	-1.7
COc1ccc(-n2c(SCc3nc(-c4cccs4)no3)nnc2-c2ccccc2)cc1	-0.49	2.2
CC(C)(C)c1ccc(S(=O)(=O)N2CCc3cc4ccccc4nc32)cc1	-1.2	1.8
Cn1c(/C=C/c2ccc3c(c2)OCO3)nc2ccccc2c1=O	0.59	0.6
O=C(NCc1csc(-c2ccccc2)n1)[C@H]1CSCN1C(=O)c1ccc(F)c(F)c1	.	1.4
CCC(C)Nc1ncnc2sc(C(=O)O)c(C)c12 (configuration not stated)	.	3.3
Clc1ccc(Cc2nnc3sc(/C=C/c4ccco4)nn23)cc1	4.2*	19*
Cc1c(C(=O)O)sc2ncnc(Nc3ccc(F)cc3)c12	.	25*
CC(CCc1ccccc1)N1C(=S)NC2C=C(Cl)C=CC21 (configuration not stated)	3.6*	.
CC(C)C1Oc2ccccc2C2CC(c3ccccc3)=NN21 (configuration not stated)	-1.2	.
